From PubChem BioAssay AID1731 (National Center for Advancing Translational Sciences (NCATS), 2009)
A number with no mark means an inactive call. Activity calls are given as the source filed them. The call rests on the fitted dose curve; in most records, active means well fitted curve in the direction sought with a large enough effect; inactive means no such curve, though single readings can be large or run the other way.

Target: Epidermal growth factor receptor (Homo sapiens) (UniProt P00533)
Assay: Assay for Inhibitors of the ERK Signaling Pathway using a Homogeneous Screening Assay: EGFR Kinase Inhibition
Settings: homogeneous biochemical assay; series mostly up to 21.9 µM; activity change, negative = inhibition: at the top concentration
From the text: qHTS Assay for Inhibitors of the ERK Signaling Pathway using a Homogeneous Screening Assay
NIH Chemical Genomics Center [NCGC]
NIH Molecular Libraries Screening Centers Network [MLSCN]
Assay Submitter (PI): Dr. Wei Zheng, NCGC/NIH
The Ras/extracellular-signal-regulated kinase (ERK) mitogen activated protein (MAP) kinase signaling pathway (ERK1/2 cascade) plays is a key role in transmitting signals from the cell surface to the nucleus (Nishida and Gotoh 1993; Chang and Karin, 2001). The cascade is initiated by the small G-protein Ras, which recruits Raf […], where activation occurs. Alternatively, this pathway can be activated by elevating intracellular cAMP.
Activation of the ERK pathway is essential in increased cell division and cell survival. Sustained and constitutive activation of the ERK pathway, however, has been linked to uncontrolled cell proliferation, increased cell survival, and tumor progression. Thus, the ERK has been as an attractive target for cancer chemotherapy in the past few years (Sebolt-Leopold and Herrera, 2004). Given its physiological and pathological importance, assessment of ERK phosphorylation has been broadly performed in both basic research and drug discovery. Most assays for the measurement of ERK phosphorylation use the antibody-based detection methods, such as western blot and ELISA. These assays require multiple reagent additions with cell wash steps and are not suitable for high-throughput screening.
The current cell-based ERK phosphorylation assay was performed using AlphaScreen platform. AlphaScreen is a two bead-based proximity-dependent chemical energy transfer luminescent assay platform. The assay reagents (ERK SureFire(TM) kit) were supplied from TGR BioSciences (Australia). In the presence of specific antibodies, phosphorylated ERK will bring "donor" and "acceptor" beads to a proximity range (<200 nm), and subsequently lead a chemical luminescent reaction upon exciting donor beads with 680 nm laser. To validate pathway hits from the cell-based assay, enzyme assays consisting of EGFR tyrosine kinase, Raf and MEK were used as a means of deciphering the enzymes of target for the prioritized group of compounds derived from the HEK-293 cell based assay. The compounds were tested against significant members of the ERK signaling pathway EGFR and EGFR mutants (EGFR L858R, EGFR T790M, and EGFR L858R T790M). In order to establish the specificity of the prioritized compounds for EGFR and EGFR mutants, the compounds were also assayed against other important ERK signaling pathway enzymes, c-RAF and MEK-1.
NCGC Assay Protocol Summary:
The HTRF kinase assay (components supplied as kit by Cisbio) was chosen for the EGFR and EGFR mutant enzyme assays that applied the time resolved fluorescence resonance energy transfer (TR-FRET) principle. A peptide substrate is labeled with a biotin that can bind to XL665 labeled streptavidin and the anti-phosphoresidue antibody is labeled with Eu+. Upon phosphorylation of the substrate, the antibody binds to phosphorylated substrate that enables TR-FRET detection in homogenous assay format.
An HTRF Kinease TK assay kit (Cisbio, Bedford, MA) was used to develop the EGFR and EGFR mutant assays (Harbert et al., 2008. Harbert C, Marshall J, Soh S, Steger K. Development of a HTRF Kinase Assay for Determination of Syk Activity. Current Chemical Genomics. 1: 20-26. 2008). EGFR and EGFR mutants were obtained from Invitrogen. The assay buffer was composed of 50 mM HEPES (pH 7.0), 5 mM MgCl2, 5mM DTT, 0.1 % NaN3, 0.1 % BSA and 0.1 mM orthovanadate.
The HTRF assays were preformed according to the HTRF Kinease TK kit. Optimization for each enzyme was preformed in 384 well format (data not included). All reagents were dispensed into 1536 well plates.
(1) Enzyme, […] EGFR at 3 nM final
(2) Compound, 22 nl, Library Compounds in 0.128 to 10 mM titration series or control
(3) Reagent, 1.5 ul 10 uM ATP and 0.25 uM substrate final
(4) Incubation for 30 min, Ambient conditions
[…]

Epidermal growth factor receptor (Homo sapiens), sequence (P00533 whole entry, looked up): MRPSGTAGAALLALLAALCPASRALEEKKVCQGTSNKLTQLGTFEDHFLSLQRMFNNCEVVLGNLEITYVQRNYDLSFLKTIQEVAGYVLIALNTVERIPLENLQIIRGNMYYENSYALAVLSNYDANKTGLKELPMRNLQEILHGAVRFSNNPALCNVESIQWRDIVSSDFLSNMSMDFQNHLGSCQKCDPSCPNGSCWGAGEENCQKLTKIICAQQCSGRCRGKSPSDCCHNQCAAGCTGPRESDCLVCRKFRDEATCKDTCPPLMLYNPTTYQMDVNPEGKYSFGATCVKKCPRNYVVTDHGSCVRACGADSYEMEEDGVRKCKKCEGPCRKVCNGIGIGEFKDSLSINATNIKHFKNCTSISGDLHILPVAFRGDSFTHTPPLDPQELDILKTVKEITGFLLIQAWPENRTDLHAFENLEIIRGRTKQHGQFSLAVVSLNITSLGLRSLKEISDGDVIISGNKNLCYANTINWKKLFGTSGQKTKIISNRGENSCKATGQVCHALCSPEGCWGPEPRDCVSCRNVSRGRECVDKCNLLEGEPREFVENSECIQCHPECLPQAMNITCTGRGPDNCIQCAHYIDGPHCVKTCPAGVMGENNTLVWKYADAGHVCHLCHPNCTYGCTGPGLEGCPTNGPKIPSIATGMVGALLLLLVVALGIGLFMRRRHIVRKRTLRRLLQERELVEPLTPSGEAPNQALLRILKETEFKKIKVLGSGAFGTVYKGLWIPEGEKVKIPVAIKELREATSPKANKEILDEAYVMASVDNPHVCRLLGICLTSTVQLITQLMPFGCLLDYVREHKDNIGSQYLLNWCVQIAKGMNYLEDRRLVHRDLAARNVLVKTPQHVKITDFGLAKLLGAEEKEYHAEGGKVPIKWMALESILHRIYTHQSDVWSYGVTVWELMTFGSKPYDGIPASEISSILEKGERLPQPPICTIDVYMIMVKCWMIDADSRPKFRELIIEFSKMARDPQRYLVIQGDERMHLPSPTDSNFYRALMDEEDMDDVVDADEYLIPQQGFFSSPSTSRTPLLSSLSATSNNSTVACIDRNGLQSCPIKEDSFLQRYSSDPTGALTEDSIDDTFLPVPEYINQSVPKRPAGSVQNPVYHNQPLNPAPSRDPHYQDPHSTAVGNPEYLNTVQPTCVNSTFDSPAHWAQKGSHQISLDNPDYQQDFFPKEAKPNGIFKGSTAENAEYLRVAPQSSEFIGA

SMILES	activity change, negative = inhibition	Potency
CCn1c(=O)c2[nH]c(-c3ccccc3)nc2n(CC)c1=O	-8.89%	
O=C1c2ccccc2C(=O)c2c(NCCCN(CCO)CCO)cccc21	-1.11% [at 65.8 µM]	
Cc1ccc2nc(=O)c(NNc3ccccc3)cnc2c1		708 nM (active)
O=C1c2ccccc2C(=O)c2c1cccc2N1CCCC1	-1.25%	
Cn1c(=O)[nH]c2nnc(-c3ccc(Cl)c(Cl)c3)nc2c1=O	-10.3%	
CCN(CC)CCC(=O)Nc1cccc2c1C(=O)c1ccccc1C2=O	-9.46%	
COc1ccc(C(=O)c2ccc(Cl)c([N+](=O)[O-])c2)cc1	-7.44%	
CS(=O)(=O)CCNCc1nc(-c2ccc3ncnc(Nc4ccc(OCc5cccc(F)c5)c(Cl)c4)c3c2)cs1		8.9 nM (active)
Fc1ccc(Nc2ncnc3sc4c(c23)CCC4)cc1F		70.8 nM (active)
Cc1nc2ccccc2nc(=O)c1NNc1ccccc1		708 nM (active)
Cn1nc(-c2ccc(Cl)cc2)nc2c(=O)n(C)c(=O)nc1-2	-13% [at 65.8 µM]	
Cn1nc(-c2ccccn2)nc2c(=O)n(C)c(=O)nc1-2	-18.1% [at 65.8 µM]	
N#C/C(=C(/N)Sc1ccc(N)cc1)c1ccccc1C(F)(F)F		inactive
O=C(Nc1nc(-c2ccccc2)cs1)c1ccc(N2CCOCC2)c([N+](=O)[O-])c1	-9.72%	
CN(C)c1cccc2c1C(=O)c1ccccc1C2=O	5.22% [at 65.8 µM]	
Cc1ccc(NNc2c(C)nc3ccccc3nc2=O)cc1		4470 nM (active)
CNc1cccc2c1C(=O)c1ccccc1C2=O	-3.66% [at 65.8 µM]	
